Test [1] deals with Progesterone receptor (Homo sapiens) (UniProt P06401). Nature of the test: qHTS assay to identify small molecule antagonists of the progesterone receptor (PR) signaling pathway (AID 1346795; active means well fitted inhibition curve with a large enough effect in the signal ratio in the repeat runs, not every such curve was filed as active; the % refers to the signal ratio; further: potency means the concentration at half of the fitted maximal effect). The method in brief: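 PR-UAS-bla HEK293T cells carrying a UAS-driven beta-lactamase reporter were plated in medium with 2% charcoal-stripped FBS and rested 6 hr at 37C. Compounds were added with 1 nM R5020 (final) for 16 hr, then FRET substrate loaded 2 hr at room temperature.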
For orientation: qHTS replaces the single test concentration by a dilution series.

Test [2] is described as follows: qHTS assay to identify small molecule antagonists of the progesterone receptor (PR) signaling pathway - cell viability counter screen (AID 1346798). Further: series mostly up to about 92 µM; nearly all actives have a fitted effect of over 50% in size. The method in brief: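 PR-UAS-bla HEK293T cells in medium with 2% charcoal-stripped FBS were treated with compounds plus R5020 for 16 hr at 37C. Cell viability was then read by CellTiter-Glo luminescence after 30 min at room temperature in the same wells.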

Test [3] can be described thus: qHTS assay to identify small molecule agonists of the progesterone receptor (PR) signaling pathway - cell viability counter screen (AID 1346799; calls by dose curve; further: nearly all actives have a fitted effect of over 45% in size). In short, it runs like this: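 PR-UAS-bla HEK293T cells, 3,000 per well in medium with 2% charcoal-stripped FBS, were preincubated 6 hr at 37C, then exposed to compounds for 16 hr; viability was read as CellTiter-Glo luminescence after 30 min at room temperature.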

Test [4] in a line: qHTS assay to identify small molecule antagonists of the TGF-beta/Smad signaling pathway - cell viability counter screen (AID 1346824). Further: nearly all actives have a fitted effect of over 50% in size. In short, it runs like this:
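SBE-bla HEK 293T cells, incubated overnight, then compound plus 0.25 ng/mL TGF-beta1 (stock added) for 5 hr at 37 C. Viability was read in the same wells by CellTiter-Glo luminescence after 30 min at room temperature.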

Test [5] in a line: qHTS assay to identify small molecule agonists of the TGF-beta/Smad signaling pathway - cell viability counter screen (AID 1346829). Further: top concentration of the series differs between compounds; nearly all actives have a fitted effect of over 45% in size. The method in brief: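 CellTiter-Glo luminescence readout; SBE-bla HEK 293T cells, overnight plating, compound 5 hr at 37 C/5% CO2, then bla substrate 2 hr RT, then CellTiter-Glo 30 min RT.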
Test [6] can be described thus: qHTS assay to identify small molecule agonists of the TGF-beta/Smad signaling pathway (AID 1346859; active means well fitted activation curve with a large enough effect in the signal ratio in the repeat runs, not every such curve was filed as active; the % refers to the signal ratio; further: series mostly up to about 77 µM). In short, it runs like this:
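HEK 293T cells stably carrying a beta-lactamase reporter driven by the Smad binding element were seeded overnight, exposed to DMSO-dissolved compounds for 5 hr at 37 C, 5% CO2, then loaded with FRET substrate for 2 hr at room temperature.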

In test [7] the target is Thyrotropin-releasing hormone receptor (Homo sapiens) (UniProt P34981). Kind of test: qHTS assay to identify small molecule antagonists of the thyrotropin-releasing hormone receptor (TRHR) signaling pathway (AID 1346877; active means well fitted inhibition curve with a large enough effect in the repeat runs, not every such curve was filed as active; further: series mostly up to about 51 µM). The method in brief: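 Cells (TRHR-HEK293) are plated and kept 18 h at 37 °C/5% CO2. A calcium-sensitive dye is added for 2 h, compound follows for 5 min at room temperature, and TRH is then given at 1 nM final.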

The target is the same in test [8]. Kind of test: qHTS assay to identify small molecule agonists of the thyrotropin-releasing hormone receptor (TRHR) signaling pathway (AID 1346891; calls by dose curve; further: series mostly up to about 58 µM). The method in brief: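 TRHR-expressing HEK293 cells were plated 18 h at 37 °C/5% CO2, loaded with calcium dye 2 h at 37 °C, then given compound in DMSO; fluorescence was read kinetically for 3 min at 1 s intervals.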

Test [9] can be described thus: Human pregnane X receptor (PXR) small molecule agonists, qHTS cell viability counter screen (AID 1346977). Further: nearly all actives have a fitted effect of over 50% in size. Further: potency means the concentration at half of the fitted maximal effect. In short, it runs like this: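 PXR-Luc HepG2 cells in medium with 5% charcoal-stripped FBS were pre-incubated 5hr, then exposed to compounds for 24hr at 37C. Viability was read in the same wells by CellTiter-Fluor fluorescence, reagent added after 23hr with a 1hr incubation.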

The nature of test [10]: Caspase-3/7 induction in HepG2 cells by small molecules, qHTS assay (AID 1346978). Further: nearly all actives have a fitted effect of over 15% in size. Further: potency means the concentration at half of the fitted maximal effect. In short, it runs like this:
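Wild-type HepG2 cells, 2,000/well, settled 5 hr at 37 C and 5% CO2, then compound-treated for 17 hr; caspase-3/7 activity read by luminescent Caspase-Glo 3/7 after 30 min at room temperature.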

Test [11] in a line: Caspase-3/7 induction in CHO-K1 cells by small molecules, qHTS cell viability counter screen (AID 1346979). Further: nearly all actives have a fitted effect of over 35% in size. Further: potency means the concentration at half of the fitted maximal effect. In short, it runs like this: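 Wild-type CHO-K1 cells were seeded at 1,500 per well, rested 5hr at 37 C, then exposed to compounds in DMSO. After 16hr, CellTiter-Fluor reagent was added and fluorescence read 1hr later as the viability measure.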
The nature of test [12]: Caspase-3/7 induction in CHO-K1 cells by small molecules, qHTS assay (AID 1346980). Further: nearly all actives have a fitted effect of over 15% in size. Further: potency means the concentration at half of the fitted maximal effect. In short, it runs like this: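 Wild-type CHO-K1 cells exposed to compounds for 17hr at 37 C, 5% CO2. Caspase-3/7 activity then measured by Caspase-Glo 3/7 luminescence after 30min at room temperature.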
Test [13] can be described thus: Caspase-3/7 induction in HepG2 cells by small molecules, qHTS cell viability counter screen (AID 1346981). Further: nearly all actives have a fitted effect of over 30% in size. Further: potency means the concentration at half of the fitted maximal effect. In short, it runs like this: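 Steps: seed 2,000 HepG2 cells per well; incubate 5 hr at 37 C; pin-add compounds in DMSO; incubate 16 hr; add CellTiter-Fluor; after 1 hr at 37 C and 5% CO2, read fluorescence.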
In test [14] the target is Nuclear receptor subfamily 1 group I member 2 (Homo sapiens) (UniProt O75469). Kind of test: Human pregnane X receptor (PXR) small molecule agonists, qHTS assay (AID 1346982). Further: nearly all actives have a fitted effect of over 35% in size. Further: potency means the concentration at half of the fitted maximal effect. In short, it runs like this: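 Agonist mode qHTS: PXR-Luc HepG2 cells plated 5 hr before DMSO-dissolved compounds were pinned in, cultured 24 hr at 37 C, 5% CO2; ONE-Glo luminescence readout.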
Test [15] addresses Cytochrome P450 2D6 (Homo sapiens) (UniProt P10635). Nature of the test: Cytochrome P450 Family 2 Subfamily D Member 6 (CYP2D6) small molecule antagonists: luciferase reporter qHTS assay (AID 1671196). Further: nearly all actives have a fitted effect of over 50% in size. Further: potency means the concentration at half of the fitted maximal effect. The method in brief:
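P450-Glo format: CYP2D6 converts a proluciferin substrate to luciferin in an NADPH-driven reaction lasting 1 h at room temperature. Light output, proportional to CYP2D6 activity, reflects interference by test chemicals.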
In general terms: In a reporter assay the amount or activity of a reporter protein is the signal.

The target of test [16] is Progesterone receptor (Homo sapiens) (UniProt P06401). Kind of test: qHTS assay to identify small molecule agonists of the progesterone receptor (PR) signaling pathway (AID 1346784; calls by dose curve; further: nearly all actives have a fitted effect of over 30% in size). In short, it runs like this: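 PR-UAS-bla HEK 293T cells carrying a UAS-driven beta-lactamase reporter were seeded in medium with 2% charcoal-stripped FBS, preincubated 6 hr at 37C, then exposed to compounds in DMSO for 16 hr; agonism was read by LiveBLAzer B/G FRET fluorescence.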

The target of test [17] is Nuclear receptor subfamily 1 group I member 2 (Rattus norvegicus) (UniProt Q9R1A7). Kind of test: Rat pregnane X receptor (rPXR) activation by small molecules, qHTS assay (AID 1346983). Further: nearly all actives have a fitted effect of over 20% in size. To be noted: rPXR luciferase reporter cells, One-Glo luminescence, 24 h; stronger effect = higher value. In short, it runs like this:
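Cell-based rPXR activation assay: rPXR cells, 2,000 per well, rested 5hr at 37 C, then exposed to compounds in DMSO for 24 hr at 37 C. Luciferase activity read by One-Glo luminescence after 30 min at room temperature.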

The target in test [18] is Nuclear receptor subfamily 1 group I member 2 (Homo sapiens) (UniProt O75469). Nature of the test: Human pregnane X receptor (PXR) activation by small molecules, qHTS assay (AID 1346985). Further: nearly all actives have a fitted effect of over 40% in size. Further: potency means the concentration at half of the fitted maximal effect. In short, it runs like this: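 DPX-2 cells (HepG2 co-transfected with a PXR response element and a CYP3A4-promoter luciferase construct) were seeded at 2,000 per well, rested 5 hr at 37C, then exposed to DMSO-dissolved compounds for 24 hr. Activation was read as luciferase luminescence.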

Test [19] can be described thus: qHTS assay to identify small molecule agonists of the estrogen receptor alpha (ER-alpha) signaling pathway in the presence of an antagonist - cell viability counter screen (AID 1259386).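 Further: cells exposed to compounds for 22 h at 37 °C before the viability read; nearly all actives have a fitted effect of over 30% in size.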 Further: potency means the concentration at half of the fitted maximal effect. In short, it runs like this: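 Cells are starved of estrogens for 5 days in charcoal-stripped serum, seeded for 24hr and co-treated with ICI-182,780 (10.0nM final) and test compounds. After 22hr at 37C, viability is read as CellTiter-Fluor fluorescence.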

Several values for one entry are separate records, joined by “and”; a condition that tells them apart may be missing. Equal values may be shown once. Unmarked numbers belong to inactive results. Results filed as inconclusive are left out. Activity calls are given as the source filed them. Unless noted, the call rests on the fitted dose curve; in most records, active means well fitted curve in the direction sought with a large enough effect in the repeat runs; inconclusive means weak or mixed curves; inactive means no such curve, though single readings can be large; an effect the other way counts as inactive or inconclusive.
On the % scale 0 is the no-effect control and ±100 the full control effect.

Sequence of Nuclear receptor subfamily 1 group I member 2 (Rattus norvegicus) (Q9R1A7 whole entry, looked up): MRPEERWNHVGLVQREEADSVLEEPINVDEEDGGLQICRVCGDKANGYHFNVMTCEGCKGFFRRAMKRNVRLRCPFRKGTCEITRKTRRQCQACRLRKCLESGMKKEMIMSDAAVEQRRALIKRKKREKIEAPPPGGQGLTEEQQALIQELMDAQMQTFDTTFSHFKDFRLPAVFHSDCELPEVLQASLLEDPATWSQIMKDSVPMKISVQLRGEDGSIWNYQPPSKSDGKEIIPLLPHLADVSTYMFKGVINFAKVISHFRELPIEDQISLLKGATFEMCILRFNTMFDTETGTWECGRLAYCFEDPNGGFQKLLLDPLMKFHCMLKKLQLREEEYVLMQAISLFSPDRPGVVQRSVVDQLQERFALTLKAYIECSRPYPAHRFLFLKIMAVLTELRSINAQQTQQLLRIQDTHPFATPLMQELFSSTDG
Sequence of Nuclear receptor subfamily 1 group I member 2 (Homo sapiens) (O75469 whole entry, looked up): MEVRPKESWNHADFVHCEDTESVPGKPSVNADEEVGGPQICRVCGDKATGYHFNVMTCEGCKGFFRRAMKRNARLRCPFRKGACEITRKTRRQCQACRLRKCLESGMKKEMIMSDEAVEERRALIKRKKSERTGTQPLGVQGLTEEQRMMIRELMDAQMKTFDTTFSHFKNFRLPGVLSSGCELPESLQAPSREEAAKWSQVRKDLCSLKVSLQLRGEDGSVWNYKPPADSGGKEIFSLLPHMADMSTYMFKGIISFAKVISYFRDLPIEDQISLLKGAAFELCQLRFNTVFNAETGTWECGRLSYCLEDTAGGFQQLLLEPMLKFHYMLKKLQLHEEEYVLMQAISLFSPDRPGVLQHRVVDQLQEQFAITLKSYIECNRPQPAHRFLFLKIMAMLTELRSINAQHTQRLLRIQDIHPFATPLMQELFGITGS
Sequence of Progesterone receptor (Homo sapiens) (P06401 whole entry, looked up): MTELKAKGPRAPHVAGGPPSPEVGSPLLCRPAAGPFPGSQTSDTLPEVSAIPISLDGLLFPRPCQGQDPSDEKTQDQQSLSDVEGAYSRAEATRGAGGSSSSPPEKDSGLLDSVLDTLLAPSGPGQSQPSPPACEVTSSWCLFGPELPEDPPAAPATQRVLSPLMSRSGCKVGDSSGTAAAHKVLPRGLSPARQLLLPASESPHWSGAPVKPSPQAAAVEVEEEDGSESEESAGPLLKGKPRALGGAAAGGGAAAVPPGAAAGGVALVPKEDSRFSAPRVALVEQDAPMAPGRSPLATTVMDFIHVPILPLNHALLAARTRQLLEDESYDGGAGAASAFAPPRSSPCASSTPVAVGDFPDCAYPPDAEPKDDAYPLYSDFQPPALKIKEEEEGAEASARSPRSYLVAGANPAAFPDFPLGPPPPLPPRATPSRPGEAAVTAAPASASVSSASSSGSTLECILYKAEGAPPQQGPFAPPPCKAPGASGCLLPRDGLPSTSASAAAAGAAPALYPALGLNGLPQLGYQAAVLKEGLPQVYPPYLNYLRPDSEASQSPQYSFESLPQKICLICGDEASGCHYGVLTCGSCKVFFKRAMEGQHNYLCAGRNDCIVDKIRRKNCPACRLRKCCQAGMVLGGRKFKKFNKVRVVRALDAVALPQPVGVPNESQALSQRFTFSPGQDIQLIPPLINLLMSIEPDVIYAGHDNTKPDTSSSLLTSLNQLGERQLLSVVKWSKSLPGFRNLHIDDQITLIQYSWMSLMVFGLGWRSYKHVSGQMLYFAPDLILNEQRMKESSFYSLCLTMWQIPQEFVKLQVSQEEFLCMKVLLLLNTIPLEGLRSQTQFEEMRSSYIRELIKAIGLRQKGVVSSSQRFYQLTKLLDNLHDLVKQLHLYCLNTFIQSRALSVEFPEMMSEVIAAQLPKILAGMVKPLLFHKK
Sequence of Cytochrome P450 2D6 (Homo sapiens) (P10635 whole entry, looked up): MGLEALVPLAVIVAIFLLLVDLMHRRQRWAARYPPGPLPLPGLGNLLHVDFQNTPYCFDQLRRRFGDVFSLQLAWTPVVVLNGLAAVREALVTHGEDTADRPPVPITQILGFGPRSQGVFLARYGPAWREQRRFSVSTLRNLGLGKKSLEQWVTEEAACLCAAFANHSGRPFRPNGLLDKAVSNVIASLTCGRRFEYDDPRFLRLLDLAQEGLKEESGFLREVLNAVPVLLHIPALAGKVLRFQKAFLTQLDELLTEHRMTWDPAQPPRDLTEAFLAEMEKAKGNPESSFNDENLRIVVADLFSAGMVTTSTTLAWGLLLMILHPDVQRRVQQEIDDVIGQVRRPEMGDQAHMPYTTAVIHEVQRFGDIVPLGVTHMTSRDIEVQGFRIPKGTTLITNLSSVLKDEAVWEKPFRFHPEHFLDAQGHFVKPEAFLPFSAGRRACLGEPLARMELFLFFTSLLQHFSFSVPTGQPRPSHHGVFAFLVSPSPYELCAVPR
Sequence of Thyrotropin-releasing hormone receptor (Homo sapiens) (P34981 whole entry, looked up): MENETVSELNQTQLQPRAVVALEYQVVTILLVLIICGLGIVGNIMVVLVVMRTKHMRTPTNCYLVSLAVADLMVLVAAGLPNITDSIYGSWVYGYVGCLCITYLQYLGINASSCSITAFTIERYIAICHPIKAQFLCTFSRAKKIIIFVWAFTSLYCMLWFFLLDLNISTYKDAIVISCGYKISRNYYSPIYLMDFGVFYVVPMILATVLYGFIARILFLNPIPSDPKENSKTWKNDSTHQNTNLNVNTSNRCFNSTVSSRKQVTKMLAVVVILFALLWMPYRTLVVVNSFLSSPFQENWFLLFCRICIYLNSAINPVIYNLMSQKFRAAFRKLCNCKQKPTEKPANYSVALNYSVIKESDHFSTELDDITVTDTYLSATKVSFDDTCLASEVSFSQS

As for `O=C1C(c2[nH]c3ccc(S(=O)(=O)O)cc3c2O)=Nc2ccc(S(=O)(=O)O)cc21`, the Potency entry in test [1], in test [2], in [3], in test [4], in test [5] and in test [6] was “inactive” each time. In addition, the Potency entry in test [7], in test [9], in [10], in [11], in test [12] and in test [13] was “inactive” in each case. Besides, in [14], the Potency entry is “inactive”. Further, the compound was classed as inactive in [8]. In test [15], the Potency was 63.3 µM (active).
`CN1CCN2c3ccccc3Cc3ccccc3C2C1` (stereo unspecified): the Potency entry in test [16], in test [2], in test [3], in test [4], in [5] and in [6] was “inactive” each time. The Potency entry in test [7], in [9], in test [10], in test [11] and in [13] was “inactive” in each case. The compound was called inactive in test [8].
Take `Cc1cc(C(C#N)c2ccc(Cl)cc2)c(Cl)cc1NC(=O)c1cc(I)cc(I)c1O` (stereo unspecified): the Potency in test [1] was 29.8 µM (active); in [9], 16.8 µM (active). Further, the Potency entry in [4], in [5], in test [6], in test [7], in test [10] and in test [18] was “inactive” in each case. In test [15], the Potency entry is “inactive”. Moreover, the call in [8] was inactive. The max activation in test [17] is -15.9%.
Consider `Cc1ccc(O)c(N)c1`, for which the Potency entry in test [2], in [4], in test [5], in test [6], in test [7] and in test [10] was “inactive” throughout. The Potency entry in test [12] and in test [13] was “inactive” throughout. Further, the outcome in test [8] was inactive. Moreover, the values for the Potency in [11], in [14] and in test [15] were 61.2 µM (active), 48.6 µM (active) and 35.6 µM (active), respectively.
`CN(C)Cc1ccccc1O`: the Potency entry in test [16], in [1], in [2], in test [4], in [5] and in [6] was “inactive” in each case. For the same compound, the Potency entry in test [7], in test [9], in test [10], in test [11], in test [12] and in test [13] was “inactive” throughout. For the same compound, in test [15], the Potency result is “inactive”. Also, in [8], the compound was classed as inactive.
For `CCCCN(CCCC)CC(O)c1cc(Cl)cc2c1-c1ccc(Cl)cc1/C2=C/c1ccc(Cl)cc1` (stereo unspecified), the Potency entry in test [16], in test [1], in test [2], in test [3], in [4] and in test [5] was “inactive” each time. Moreover, in test [7], the Potency result was “inactive”. The compound was classed as inactive in test [8]. Also, the Potency in [9] is 29.8 µM (active); in [11], 26.6 µM (active); in test [18], 11.2 µM (active); in test [15], 0.49 µM (active).
On to `O=C(c1ccc(O)c(O)c1)c1ccc(O)cc1O`, for which the Potency in test [1] is 15.3 µM (active); in test [11], 54.4 µM (active); in [15], 3.55 µM (active). For the same compound, the Potency entry in test [4], in test [5] and in test [12] was “inactive” throughout.
As for `C#C[C@]1(O)CC[C@H]2[C@@H]3[C@H](C)CC4=C(CCC(=O)C4)[C@H]3CC[C@@]21C`, the Potency result in test [19], in test [4], in [5], in test [6], in [9] and in test [10] was “inactive” in each case. Besides, the Potency entry in test [12], in test [13], in test [18] and in test [15] was “inactive” each time.
With `Cc1cc(-n2nc3ccc(Cl)cc3n2)c(O)c(C(C)(C)C)c1`, the Potency result in test [16], in test [1], in [4], in [5], in test [9] and in test [10] was “inactive” in each case. The Potency result in test [11], in [12], in test [13], in [14], in test [18] and in [15] was “inactive” in each case. For the same compound, in test [17], the max activation is -2.8%.
As for `COc1cccc2c1C(=O)c1c(O)c3c(c(O)c1C2=O)C[C@@](O)(C(C)=O)C[C@@H]3O[C@H]1C[C@H](N)[C@H](O)[C@H](C)O1`, the Potency was 27.5 µM (active) and 21.1 µM (active) in test [19]; 1.09 µM (active) and 2.66 µM (active) in [9]; 1.38 µM (active) and 1.33 µM (active) in [10]; 21.8 µM (active) and 9.44 µM (active) in [11]; 4.89 µM (active) and 6.68 µM (active) in [12]; 30.8 µM (active) and 4.22 µM (active) in test [13]. Besides, the Potency result in [2], in test [4], in test [5] and in test [7] was “inactive” each time. Moreover, the result in test [8] was inactive. The max activation in test [17] is -7.89%.
`CCc1oc2ccccc2c1C(=O)c1cc(I)c(O)c(I)c1`: the Potency in test [1] is 21.1 µM (active). Also, the Potency result in test [4], in [5], in test [6], in [10], in test [12] and in test [13] was “inactive” each time. Besides, the Potency entry in [14] is “inactive”. The max activation in test [17] was -8.05%.

Values taken from PubChem BioAssay (Tox21).
